Laboratory results from PubChem BioAssay (EPA / NIEHS).
Results filed as inconclusive are left out. The source made the active and inactive calls. Rule for the calls: active = hit-call score of the fitted dose curve at least 0.9, where 1 is the maximum; inconclusive = response in the unintended direction; inactive = score below 0.9.

Experiment: Tanguay_ZF_120hpf_SOMI_legacy: (Legacy) Oregon State University Tanguay Lab 120 Hour Post-fertilization zebrafish Assay for Somite Malformation (AID 2283647)
Procedure: Tanguay_ZF_120hpf_legacy is a whole embryo, multiplexed endpoint assay using zebrafish larvae exposed for 120 hours post fertilization on a 96-well plate.Tanguay_ZF_120hpf_SOMI_legacy is one of one assay component(s) measured or calculated from the Tanguay_ZF_120hpf_legacy assay. It is designed to make measurements of zebrafish development as detected with brightfield microscopy of developing zebrafish embryos.Data from the assay component Tanguay_ZF_120hpf_SOMI_legacy was analyzed into 1 assay endpoints. This assay endpoint, Tanguay_ZF_120hpf_SOMI_legacy, was analyzed in the positive analysis fitting direction relative to DMSO as the negative control and baseline of activity. Using a type of morphology reporter, gain-of-signal activity can be used to understand changes in developmentals as they relate to the whole embryo. To generalize the intended target to other relatable targets, this assay endpoint is annotated to the zebrafish development intended target family, where the subfamily is somitogenesis.
Zebrafish husbandry: Tropical 5D wild-type adult zebrafish were housed in at an approximate density of 1000 per 100 gallon tank at the Sinnhuber Aquatic Research Laboratory, Oregon State University, Corvallis, OR. Each tank was kept at standard laboratory conditions of 28C on a 14-h light/10-h dark photoperiod in fish water consisting of reverse osmosis water supplemented with a commercially available salt (Instant Ocean). Spawning funnels were placed into the tanks the night prior, and embryos were collected and staged. To increase bioavailability, the chorion was enzymatically removed using pronase (63.6mg/ml, >/= 3.5U/mg, Sigma-Aldrich: P5147) at 4 hours post fertilization (hpf) using a custom automated dechorionator.Chemical exposures: Six hpf dechorionated embryos were placed 1 embryo per well in a 96-well plate prefilled with 90 ul of EM using automated embryo placement systems (AEPS). Ten microliters of each row of dilution plate 2 was added to 2 exposure plates. The final DMSO concentration used was 0.64% (vol/vol). Thirty-two embryos were also exposed to 5uM trimethyltin chloride (positive control). Plates were sealed to prevent evaporation and foil covered to reduce light exposure and kept in a 28C incubator. Embryos were statically exposed until 120 hpf. At 24 hpf, embryos were assessed for photomotor response using a custom photomotor response analysis tool (PRAT) and for developmental toxicity endpoints (MO24: mortality at 24 hpf, DP: developmental progression, SM: spontaneous movement, and NC: notochord distortion). At 120 hpf, locomotor activity was measured using Viewpoint Zebralab and assessed for 18 endpoints. Zebrafish acquisition and analysis program (ZAAP), a custom program designed to inventory, acquire, and manage zebrafish data, was used to collect developmental endpoints as either present or absent (i.e., binary responses were recorded). If mortality occurred for an embryo (at either 24 or 120 hpf), the non-mortality endpoints were not measured.

Compound | outcome | AC50
CCO[Si](CCCNC(N)=O)(OCC)OCC | inactive | 
COc1cc(C(=O)NC2CCN(C)CC2)ccc1Nc1ncc2c(n1)N(C1CCCC1)CC(F)(F)C(=O)N2C | inactive | 
OC12N=C(c3ccccc3)SC1Cc1cc(Cl)ccc12 (stereo not given) |  | 117 µM (active)
NCc1cccc(C2CCN(C(=O)c3ccc(C#Cc4ccccc4F)o3)CC2)c1 | inactive | 
CCCOC(=O)c1cc(O)c(O)c(O)c1 | inactive | 
Cc1ncc(CO)c(CO)c1O | inactive | 
CCN(Cc1cccnc1)C(=O)c1cccc(Cl)c1[C@]1(C)C(=O)N(Cc2ccc(OC)cc2OC)c2ccc(Cl)cc21 | inactive | 
O=c1ccc2ccccc2o1 | inactive | 
CCCCOC(=O)c1ccc(O)cc1 |  | 63.7 µM (active)
COc1cccc([C@H](O)C2CCN(CCc3ccc(F)cc3)CC2)c1OC | inactive | 
COCC(C)OCC(C)OCC(C)O (stereo not given) | inactive | 
CN(C)C(=O)C1(N2CCCCC2)CCN(CC[C@@]2(c3ccc(Cl)c(Cl)c3)CN(C(=O)c3ccccc3)CCO2)CC1 | inactive | 
Cc1occc1C(=O)Nc1ccc(C(=O)N2CCC(F)(F)/C(=C\C(=O)N3CCC(N4CCCCC4)CC3)c3ccccc32)cc1 | inactive | 
CN1C(=O)CC[C@H]1c1cccnc1 | inactive | 
CN(C[C@@H](CC[N+]12CCC(C3CCCCC3)(CC1)CC2)c1ccc(Cl)c(Cl)c1)C(=O)c1cc(C(F)(F)F)cc(C(F)(F)F)c1 | inactive | 
O=C(OCCCCCCOC(=O)c1ccccc1)c1ccccc1 | inactive | 
O=C(Nc1ccc(Cl)cc1)Nc1ccc(Cl)c(Cl)c1 | inactive | 
O=C1O[C@H]([C@@H](O)CO)C(O)=C1O | inactive | 
Cc1ccc2oc(CN(Cc3ccccc3)C(=O)Nc3c(F)cc(F)cc3F)c(-c3ccc(Cl)cc3)c2c1 | inactive | 
CC[C@@H]1C[C@H](N(Cc2cc(C(F)(F)F)cc(C(F)(F)F)c2)C(C)=O)c2cc(C(F)(F)F)ccc2N1C(=O)OC(C)C | inactive | 

Compound | outcome | AC50
Cc1oc2c(NC(=O)c3c(Cl)cccc3Cl)cccc2c1C(C)(C)O | inactive | 
CC(C)(C)c1cc(/C=C2\SC(N)=NC2=O)cc(C(C)(C)C)c1O | inactive | 
O=C(O)Cn1c(=O)n(Cc2ccc(Br)cc2F)c(=O)c2ccc(Cl)cc21 | inactive | 
c1ccc2ccccc2c1 | inactive | 
Clc1ccccc1C(c1ccccc1)(c1ccccc1)n1ccnc1 |  | 61.3 µM (active)
CCCC(=O)OCCC(C)C | inactive | 
CCCCCCCC[Si](OCC)(OCC)OCC | inactive | 
CCCCCCCCCC(=O)O | inactive | 
CCCCCCCCCCCC[N+](C)(C)C | inactive | 
Oc1ccccc1 | inactive | 
C[C@]12CC[C@@H]3c4ccc(O)cc4CC[C@H]3[C@@H]1CC[C@H]2O | inactive | 
Cc1ccc(C(C)C)cc1 | inactive | 
Cc1c2ccccc2c(C)c2c1ccc1ccccc12 | inactive | 
c1ccc2n[nH]nc2c1 | inactive | 
CO[C@H]1/C=C/O[C@@]2(C)Oc3c(C)c(O)c4c(O)c(c(/C=N/N5CCN(C)CC5)c(O)c4c3C2=O)NC(=O)/C(C)=C\C=C\[C@H](C)[C@H](O)[C@@H](C)[C@@H](O)[C@@H](C)[C@H](OC(C)=O)[C@@H]1C | inactive | 
Oc1ccc2ccccc2c1 | inactive | 
CC(C)(C)c1csc(-c2cc3cc(OCc4ccccc4CC(=O)O)ccc3o2)n1 | inactive | 
O=C(O)Cc1cc(I)c(Oc2ccc(O)c(I)c2)c(I)c1 | inactive | 
Cc1cc(F)ccc1-c1cc(N2CC[C@@H](O)[C@H]2CO)ncc1N(C)C(=O)C(C)(C)c1cc(C(F)(F)F)cc(C(F)(F)F)c1 | inactive | 
NC(=O)c1nc(-c2cccc(-c3cc(F)ccc3OCC(F)(F)C(F)(F)F)c2)n[nH]1 |  | 25.8 µM (active)
